# IP6K1 inh: inhibitors of human IP6K1; IP6K1 kinase, ADP-Glo luminescence, 2 h; hits give low values; activity change, % (series mostly up to about 58 µM); hit rate 0.81% among 140,000; in the data active = activity change below about -25%; note: % is set by controls: 0 for no effect and ±100 for the full control effect
#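 ADP-Glo luminescence measures ADP made by human IP6K1 during a 2 h RT reaction with ATP/IP6 (mix at 1.3 mM/130 uM); top library doses 57.5 and 19.1 uM final.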
# KDM5B inhibitor: blocks human KDM5B histone demethylase activity; Q9UGL1; KDM5B demethylase, FDH-coupled NADH fluorescence (FDH is formaldehyde dehydrogenase); hit rate 2.6% among 220,000; Potency, µM (highest dose often 57.7 µM), usual class: inhibitors; note: potency is the fitted concentration of half-maximal effect; 0% is about no effect; nearly all actives have a fitted effect of over 70% in size
#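 qHTS format, multiple compound concentrations. Buffer 50 mM HEPES pH 7.5/0.01% Tween-20; 200 nM KDM5BΔAP final; 10 min compound preincubation; substrate-mix levels 12.5 µM peptide, 25 µM α-KG, 0.25 mM NAD⁺; 30 min RT; ΔRFU.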
# SNCA expr inh: SNCA gene expression inhibition; Potency, µM (doses to about 57.2 µM), for inactives: at the highest dose activity change, negative = inhibition, hits mostly inhibitors; HEK-293 SNCA-luciferase knock-in, luminescence, 24 h; AID 1671194; hit rate 0.17% among 140,000;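 note: potency is the fitted concentration of half-maximal effect; plate controls were DMSO cells for no effect and cell-free wells for full effect; nearly all actives have a fitted effect of over 45% in size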
# SNCA viab count: cell viability loss counter-screen | hit rate 0.12% among 150,000 | HEK-293-SNCA-luc viability, GF-AFC fluorescence, 24 h | Potency, µM (top dose mostly 57.1 µM), without a hit: at the highest dose activity change, negative = cytotoxicity, actives largely listed as cytotoxic;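 note: potency is the fitted concentration of half-maximal effect; 0% = DMSO-treated cells and -100% = medium-only wells without cells; nearly all actives have a fitted effect of over 30% in size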
#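 Cytotoxicity counterscreen: after 24 h compound treatment of genome-edited SNCA-luciferase HEK-293 cells, live-cell protease substrate GF-AFC read by fluorescence after 30 min; activity scaled between DMSO (0%) and medium-only (-100%), curves Hill-fitted.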
# Starred values were filed as active, the others as inactive; i = inactive; ? = inconclusive; nt = not tested or not shown; ! = a repeat was not active; [ ] = another dose, or the depositor's remark. Sampled rows, rich in hits. Any-hit rate of the full collection: about 2.8%. Unless noted, calls come from the whole dose curve; as a rule, active = well fitted curve in the direction sought with a large enough effect; inconclusive = small, poorly fitted or top-dose-only effect, or another doubt; inactive = no such curve, though single readings can be large; an effect the other way counts as inactive or inconclusive.
SMILES,IP6K1 inh,KDM5B inhibitor,SNCA expr inh,SNCA viab count
c1ccc(OCC2CN(Cc3ccncc3)CC23CN(c2ccccc2)C3)cc1 (stereo not drawn),-8,32µM*,10%[87.6 µM],-3%[87.6 µM]
CN1C(=O)N[C@@H](Cc2c[nH]c3c(Cl)cccc23)C1=O,-4,nt,nt,-30%
O=C1NCCCCCN(Cc2ccc(F)cc2F)[C@H]2CCC[C@@H]12,7,?,-15%,4%
COCCNC(=O)c1cc(C2CC2)nc2onc(C3CCNC3)c12 (stereo not drawn),16,79µM*,7%,10%
CC(=O)N1CCCC2(C1)CN(C)c1ccc(C(=O)NCCOc3ccccc3)cc12 (stereo not drawn),-2,32µM*,-19%[87.6 µM],5%[87.6 µM]
c1ccc(CN2CCNc3cc(-c4ccoc4)ncc3C2)cc1,-3,?,-4%[87.6 µM],-16%[87.6 µM]
Cc1ccc(C(=O)N2CCc3c(nc4cc(-c5ccccc5)[nH]n4c3=O)C2)cn1,22,25µM*,17%,2%
CC(C)(C)C(=O)N[C@H]1CO[C@H]2[C@@H]1OC[C@@H]2Nc1nccc(-c2cccc(C#N)c2)n1,-8,?,6%[87.6 µM],-1%[87.6 µM]
Cc1ccc(C(=O)N2CCC3(CC2)N=C(c2ccc(Cl)cc2)NO3)cc1,-3,?,-6%,6%
O=C(NNC(=S)Nc1ccc(Cl)cc1Cl)c1ccc(Cl)c(Cl)c1,nt,i,nt,nt
COc1ccc(-c2cc(-c3cccc(NC(C)=O)c3)cn3cncc23)cc1,-9,8.9µM*,-9%[87.6 µM],-9%[87.6 µM]
CCc1ccc2[nH]c(C)c(CC(=O)NCc3ccc(C)o3)c2c1,nt,i,nt,nt
CCOc1ccc(C2Cn3nnc(-c4nc(-c5ccccc5OCC)no4)c3CO2)cc1 (stereo not drawn),-2,25µM*,-28%,2%
CCOc1ccc(C(C)=O)cc1COC(=O)C(C)NC(=O)c1ccccc1 (stereo not drawn),nt,i,nt,nt
COc1ccccc1-c1[nH]nc2ncc(-c3ccccc3C)nc12,25,32µM*,-22%[87.6 µM],4%[87.6 µM]
COc1ccc(C(=O)N2CCC[C@H]2c2nc(-c3ccc(OC)c(OC)c3)no2)cc1OC,-2,i,31%,-5%
CNC(=O)c1cnn2c1CN(C(=O)c1ccccc1)CC2,8,i,-8%[87.6 µM],-3%[87.6 µM]
O=C(NC1CCN(Cc2ccc(Cl)cc2)CC1)c1ccc2nc(Cl)ccc2c1,nt,i,nt,nt
O=C(Nc1nc2ccc(F)cc2s1)c1nc(S(=O)(=O)Cc2ccccc2)ncc1Cl,-40*,?,?,32µM*
COc1cncc(Nc2ncc(-c3cccc(F)c3)c3c2OCC3)c1,-14,32µM*,-5%[87.6 µM],-11%[87.6 µM]
CCN(CC)S(=O)(=O)c1ccc(F)c(C(=O)NCC2COc3ccccc3O2)c1 (stereo not drawn),nt,i,nt,nt
CCCc1noc(-c2cccn3c(CNC(=O)C4CC4)nnc23)n1,-2,25µM*,-18%,-2%
COC(=O)CNC(=O)c1nc(-c2ccc([S+](C)(=O)[O-])cc2)c2cnccn12,-17,25µM*,2%,29%
CN(C)Cc1ccc(CNC(=O)/C=C/c2ccsc2)cc1,nt,i,nt,nt
CC(=O)Nc1ccc(S(=O)(=O)N2C[C@@H]3C[C@H](C2)c2ccc(-c4ccc5ccccc5c4)c(=O)n2C3)cc1,7,25µM*,40%,5%
SMILES,IP6K1 inh,KDM5B inhibitor,SNCA expr inh,SNCA viab count
COc1ccc(-c2nc(C)nc3c2CN(C(=O)c2ccccn2)CC3)cc1,0,16µM*,6%,3%
c1ccc(-c2ccnc3nc(-c4cccs4)nn23)cc1,-7,32µM*,131%,3%
COc1ccnc(-c2nnc3ccc(N4C[C@@H](C)O[C@@H](C)C4)nn23)c1,-13,i,-12%[87.6 µM],-14%[87.6 µM]
COc1cccc(-c2cn3cc(C(=O)NCC4CC4)nc3s2)c1,5,nt,102%[87.6 µM],-9%[87.6 µM]
COCCNC(=O)c1nc(-c2cccnc2)c2cnccn12,0,i,10%[87.6 µM],8%[87.6 µM]
Cc1cc(C)cc(NC(=O)Cn2ccn3nc4c(c3c2=O)CCCC4)c1,-2,35µM*,18%,0%
CC(C)(C)c1nc(C(=O)N2CCOCC2)n2ccncc12,3,89µM*,4%[87.6 µM],7%[87.6 µM]
COc1ccc(NC(=O)C2(C)CCc3cnc(N4CCOCC4)nc32)cn1 (stereo not drawn),10,35µM*,-4%[87.6 µM],-17%[87.6 µM]
COc1ccc(-c2ccc(C(=O)NCC(F)F)c(Cl)c2)nn1,4,nt,nt,nt

# Screening data from PubChem.
